# Laboratory results from PubChem BioAssay (NCI).
# The panel holds about 83,000 compounds, 20% with a hit somewhere; the sample as a whole holds those more often.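 Plates (96-well) were seeded with cells, treated with compound at one concentration, and incubated for 48 hours before percent growth was determined.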 Activity calls are given as the source filed them. The calls were made as follows: active = growth percent below 10; inactive = the rest.
# System: HL-60(TB) leukemia
# Assay: NCI-60 one-dose screen, 48 h (100 = growth as untreated, 0 = no growth, -100 = all killed)
# Details: 10 µM unless noted
row,SMILES,growth
1,O=C1NC(=O)c2c1c1c3cc(Br)ccc3[nH]c1c1oc3ccc(F)cc3c21,44.6% (inactive)
2,O=c1[nH]c2ccc(Cl)cc2cc1CSc1nccc(-c2ccc(Cl)cc2)n1,102% (inactive)
3,NS(=O)(=O)c1ccc(N2N=C(c3ccc(NC(=O)Nc4ccccc4)cc3)CC2c2ccc(Br)cc2)cc1 (stereo unspecified),-4.8% (active)
4,C=C1CCC2C3(C)COC(c4c(F)cccc4F)OC3CCC2(C)C1CC(O)C1=CCOC1=O (stereo unspecified),81.6% (inactive)
5,Cc1ccc(NCC(=O)Nn2c(COc3ccccc3)nc3ccccc3c2=O)cc1,93.9% (inactive)
6,O=C1Nc2ccc(F)cc2/C1=C/c1cccc(OCc2ccccn2)c1,7.92% (active)
